# The supplement of paper PMC8253809
# Several values for one entry are separate records, joined by “and”; a condition that tells them apart may be missing. Equal entries are not always repeated.
# What was measured:
# Assay in all cases: growth inhibition (% activity, log2 RLU normalised to DMSO / staurosporine); higher = more growth inhibition
# Settings in all cases: 33 µM
# [1] = test system: DIPGX29 (H3.3 K27M diffuse intrinsic pontine glioma line)
# Outline: (§1)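 The growth-inhibition value is the median over replicates. pHGG cell lines and H9-derived neural stem cells on Geltrex-coated 384-well plates received approved drugs by pin tool at a single final concentration of about 33 μM, in triplicate, for 7 days at 37 °C, 5% CO2. CellTiter-Glo luminescence was log2-transformed and normalised per plate to % activity between solvent and positive control wells.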
# [2] = test system: DIPGX37 (H3.3 K27M diffuse intrinsic pontine glioma line)
# Outline: as §1
# [3] = test system: DIPGX7 (H3.3 K27M diffuse intrinsic pontine glioma line)
# Outline: as §1
# [4] = test system: DIPGX9 (diffuse intrinsic pontine glioma line)
# Outline: as §1
# [5] = test system: HGGX39 (paediatric high-grade glioma line)
# Outline: as §1
# [6] = test system: HGGX6 (H3.3 G34R paediatric high-grade glioma line)
# Outline: as §1
# [7] = test system: HNSC
# Outline: as §1
# [8] = test system: SUDIPGIV (diffuse intrinsic pontine glioma line)
# Outline: as §1
# [9] = test system: SUDIPGVI (diffuse intrinsic pontine glioma line)
# Outline: as §1
# [10] = test system: SUDIPGXIII (diffuse intrinsic pontine glioma line)
# Outline: as §1
Structure (SMILES),growth inhibition [1],growth inhibition [2],growth inhibition [3],growth inhibition [4],growth inhibition [5],growth inhibition [6],growth inhibition [7],growth inhibition [8],growth inhibition [9],growth inhibition [10]
CNC(=O)Oc1ccc2c(c1)[C@]1(C)CCN(C)[C@@H]1N2C,-0.0328%,2.09%,-0.713%,-0.267%,-1.19%,1.68%,-0.354%,-0.781%,2.19%,1.12%
CN1C(=O)CCS(=O)(=O)C1c1ccc(Cl)cc1 (stereo not given),0.502%,0.814%,0.531%,1.13%,2.2%,1.29%,2.59%,0.226%,-0.17%,-0.0547%
CC(C)c1c(CN(C)C(C)Cc2ccccc2)n(C)n(-c2ccccc2)c1=O (stereo not given),2.25%,0.985%,2.59%,-0.334%,-0.152%,-0.564%,48.4%,1.4%,-1.33%,2.29%
C=CCN.ClCC1CO1 (stereo not given),0.23%,-1.75%,1.62%,1.51%,2.03%,-0.039%,0.544%,0.558%,1.49%,0.672%
O=P1(NCCCl)OCCCN1CCCl (stereo not given),-2.21%,-0.766%,5.61%,0.389%,3.87%,-0.383%,-5.21%,-2.15%,-7.65%,-1.43%
CNCC(=O)c1ccc(O)c(O)c1,-1.95%,2.52%,-0.724%,-0.688%,0.248%,-0.714%,-1.87%,0.154%,-1.65%,3.12%
Cc1cccc(C)c1NC1=NCCCS1,-3.36%,-1.28%,-0.135%,-0.817%,-0.494%,0.819%,-4.34%,2.42%,-4.55%,0.0734%
CC(=O)OC1CN2CCC1CC2 (stereo not given),-0.533%,1.16%,0.391%,1.28%,1.15%,-1.32%,2.31%,-0.883%,1.26%,0.846%
N[C@@H]1C[C@H]1c1ccccc1.N[C@H]1C[C@@H]1c1ccccc1,1.4%,3.63%,2.09%,-0.549%,5.28%,2.4%,3.66%,1.14%,3.88%,0.0986%
NCC(O)c1ccc(O)cc1 (stereo not given),-0.0577%,1.17%,0.265%,-0.182%,2.12%,-2.95%,22.2%,1.19%,-3.26%,-3%
NCC(CC(=O)O)c1ccc(Cl)cc1 (stereo not given),1.57%,-2.95%,2.49%,1.01%,0.323%,-0.203%,33.3%,2.9%,-4.01%,0.136%
O=C(O[C@H]1C[N+]2(CCCOc3ccccc3)CCC1CC2)C(O)(c1cccs1)c1cccs1,-1.76%,-1.33%,-0.665%,-1.04%,-0.0721%,-0.623%,3.39%,-1.77%,-5.53%,0.0508%
CCC1(c2ccc(N)cc2)CCC(=O)NC1=O (stereo not given),-0.867%,0.792%,0.848%,0.885%,1.68%,2.54%,-1.67%,-1.8%,0.634%,-0.67%
C=CC[C@]1(O)CC[C@H]2[C@@H]3CCC4=CC(=O)CCC4=C3C=C[C@@]21C,1.35%,1.67%,-0.403%,1.01%,1.7%,1.91%,2.23%,1.08%,1.88%,2.31%
CC(C)N(CCNC(=O)CN1CCCC1=O)C(C)C,2.94%,3.86%,1.76%,4.77%,3.31%,3.19%,1.2%,-0.694%,3.19%,2.1%
CC(=O)OC12COC1CC(O)C1(C)C(=O)C(O)C3=C(C)C(O)CC(O)(C(OC(=O)c4ccccc4)C21)C3(C)C (stereo not given),7.46%,3.33%,4.76%,9.41%,14.7%,6.8%,11.9%,21.5%,1.87%,3.01%
c1ccc2c(c1)sc1ccccc12,-2.47%,-0.0217%,-2.61%,-1.01%,-2.68%,-1.23%,-4.08%,-1.98%,-1.87%,1.54%
Cc1cc(C(C#N)c2ccc(Cl)cc2)c(Cl)cc1NC(=O)c1cc(I)cc(I)c1O (stereo not given),-4.52%,-1.84%,-0.384%,-2.01%,-0.728%,-4.74%,4.96%,-0.00583%,-3.36%,3.29%
C#C[C@]1(O)CC[C@H]2[C@@H]3CCC4=CC(=O)CC[C@]4(C)[C@H]3CC[C@@]21C,0.66%,2.06%,2.92%,3.05%,1.6%,0.344%,5.86%,0.623%,2.6%,0.296%

Structure (SMILES),growth inhibition [1],growth inhibition [2],growth inhibition [3],growth inhibition [4],growth inhibition [5],growth inhibition [6],growth inhibition [7],growth inhibition [8],growth inhibition [9],growth inhibition [10]
O=C(O)c1nn(Cc2ccc(Cl)cc2Cl)c2ccccc12,1.18%,2.18%,1.47%,-0.0993%,1.2%,-0.667%,30.5%,3.06%,-3.75%,-0.117%
C[C@@H]1CC[C@H]2[C@@H](C)C(=O)O[C@@H]3O[C@@]4(C)CC[C@@H]1[C@]32OO4,3.47%,-0.962%,4.12%,4.81%,4.98%,4.39%,14.5%,12.8%,-4.44%,20.5%
CN(C)C1C(=O)C(C(N)=O)=C(O)C2(O)C(=O)C3=C(O)c4c(O)cccc4C(C)(O)C3CC12 (stereo not given),-1.53%,-2.75%,0.404%,-0.553%,1.88%,-0.661%,-1.6%,2.83%,-2.69%,-1.63%
CN(C)C(=O)Oc1ccc[n+](C)c1,0.471%,-1.26%,-0.161%,0.978%,0.907%,0.761%,-1.64%,0.973%,1.15%,-0.0947%
CCCN1C[C@H](CSC)C[C@@H]2c3cccc4[nH]cc(c34)C[C@H]21,-0.00648%,-1.76%,-0.373%,-0.427%,1.29%,2.2%,-2.99%,0.236%,0.348%,-3.14%
NCC1(CC(=O)O)CCCCC1,2.13% and 0.326%,4.84% and 0.615%,3.15% and 1.16%,-0.041% and -0.903%,2.36% and -1.3%,2.04% and -2.75%,2.28% and -0.457%,1.22% and -1.85%,2.85% and -1.96%,-1.15% and -0.111%
CNC1CC(N)C(O)C(OC2OC(CO)C(O)C3OC4(OC(C(N)CO)C(O)C(O)C4O)OC23)C1O (stereo not given),4.68%,1.71%,0.134%,3.12%,-0.261%,1.68%,1.11%,3.64%,1.16%,-0.132%
N.N.[Cl][Pt][Cl],-1.13%,0.384%,0.191%,0.402%,-0.146%,-3.02%,-5.11%,-3%,-1.15%,1.82%
CN(C)[C@@H]1C(=O)C(C(N)=O)=C(O)[C@@]2(O)C(=O)C3=C(O)c4c(O)ccc(Cl)c4[C@@](C)(O)[C@H]3C[C@@H]12,3.18%,4.29%,3.71%,3.16%,4.59%,3.5%,2.92%,2.12%,3.1%,-1.15%
Cn1c(CCCC(=O)O)nc2cc(N(CCCl)CCCl)ccc21,3.01%,2.76%,2.34%,11.2%,4.99%,3.4%,48.6%,-0.00689%,1.43%,-0.487%
C[N+]1(C)[C@@H]2C[C@@H](OC(=O)[C@H](CO)c3ccccc3)C[C@H]1[C@@H]1O[C@@H]12,-0.834%,1.29%,0.707%,0.849%,2.27%,2.07%,-1.37%,-0.286%,0.639%,0.798%
C/C=C(\C)C(=O)N[C@@H](c1ccccc1)[C@@H](O)C(=O)O[C@H]1C[C@@]2(O)[C@@H](OC(=O)c3ccccc3)[C@@H]3[C@]4(OC(C)=O)CO[C@@H]4C[C@H](O)[C@@]3(C)C(=O)[C@H](OC(C)=O)C(=C1C)C2(C)C,11.3%,8.35%,8.08%,23.2%,33.6%,19.9%,59.9%,37%,0.972%,4.19%
CC[C@@]1(O)C(=O)OCc2c1cc1n(c2=O)Cc2cc3ccccc3nc2-1,11.8%,-1.33%,11.4%,14.7%,39.5%,13.4%,65.8%,46.6%,2.42%,2.77%
CCC1(c2cccc(O)c2)CCCCN(C)C1 (stereo not given),0.813%,0.766%,-0.204%,0.246%,-0.148%,-2.47%,18.5%,-0.915%,-3.26%,-1.39%
CC(C)NCC(O)c1ccccc1Cl (stereo not given),0.364%,-1.04%,-0.863%,-0.306%,2.3%,1.8%,-2.5%,0.901%,0.486%,-0.265%
CN1c2ccccc2C(NCCCCCCC(=O)O)c2ccc(Cl)cc2S1(=O)=O (stereo not given),-1.12%,-3.13%,-0.607%,0.503%,-0.419%,0.961%,-2.51%,-2.29%,-1.84%,0.605%
C[N+](C)(C)CCCCCCCCCC[N+](C)(C)C,0.486%,-0.577%,1.7%,1.41%,3.26%,2.4%,1.52%,0.278%,4.87%,-1.36%
C[C@]12CC[C@H]3[C@@H](CC[C@@]45O[C@@H]4C(O)=C(C#N)C[C@]35C)[C@@H]1CC[C@@H]2O,0.975%,-2.98%,3.34%,-0.94%,3.74%,0.2%,-3.23%,-0.766%,-0.488%,-1.34%
O=C(O[C@H]1C[C@H]2CC[C@@H](C1)[N+]21CCCC1)C(O)(c1ccccc1)c1ccccc1,-4.33%,-1.91%,-0.848%,-3.62%,-4.77%,-4.81%,20.6%,-1.98%,-6.45%,-0.149%
